# Screen size: about 69,000 compounds; about 950 (1.4%) showed an effect of 50% or more. The sample as a whole holds a higher share of strong results than the screen did.
# Tested on: Mycobacterium tuberculosis
# Test: Cornell M. t heat shock assay; also: in the data most compounds retested in dose-response had high values
# Assay type: functional, organism-based
# Set-up: dose or concentration left out as unconfirmed
row,SMILES,Percent Effect [%]
1,COCCN1C[C@@H]2[C@@H](OC)CCN(Cc3ccsc3)[C@@H]2C1.O=C(O)C(F)(F)F.O=C(O)C(F)(F)F,-56.24
2,O=C(C1CC(F)(F)C1)N1C[C@@H]2CN(CC3CCCC3)CCO[C@@H]2C1.O=C(O)C(F)(F)F,-23.11
3,Cc1ccc(C2(CN3CCN(Cc4cnc(C)n4C)CC3)CC2)cc1.Cl,-8.472
4,CC(=O)N1[C@H](CN(C)C)C[C@@H]2CN(C(=O)c3cccn3C)CC[C@@H]21.O=C(O)C(F)(F)F,-10.3
5,CCc1nnc2n1CCN(Cc1ncc(-c3ccccc3)o1)C2,76.57
6,O=C(c1nn(-c2ccccc2F)cc1O)N1CCCC1,42.43
7,O[C@@H]1CN(Cc2cc(Cl)cc3cccnc23)C[C@@H]1O,-38.19
8,Cc1ccc(CN2CCn3c(CNC(=O)c4cccn4C)cnc3C2)s1.O=C(O)C(F)(F)F,7.209
9,O=C(Nc1ccccc1)N1C[C@H]2C[C@H](C(=O)N3CCCC3)[C@@H](C1)O2,-25.79
10,COCC(=O)N1CCC(c2cc3ncccc3c(O)n2)CC1,10.22
11,COCCCNC(=O)c1cc(-c2cnc(N(C)C)nc2)cn1CC1CC1.O=C(O)C(F)(F)F,0.3583
12,CCOCC(=O)NCCCn1ccnc1-c1ccccc1,0.7963
13,Cc1noc(C)c1CN1CCCCC1c1nc(-c2ccccc2)no1 (stereo not drawn),-13.3
14,CC(NCCCN1CCCC1=O)c1cc(Br)ccc1F (stereo not drawn),13.95
15,Cc1cc(CN(C)CCN(C)c2ccccc2)no1,0.1875
16,Cn1cccc1CN1CCc2c(nc(-c3ccccn3)[nH]c2=O)C1,73.71
17,Cc1cc(N2CCN(C(=O)[C@@H]3C[C@@H]4C=C[C@H]3C4)CC2)cc(C)n1,-20.18
18,O=C(NC[C@H]1OC[C@@H]2CN(Cc3ccco3)CC[C@@H]21)c1cccnc1.O=C(O)C(F)(F)F.O=C(O)C(F)(F)F,-10.25
19,CCCN1C[C@H]2CC[C@@H]1CN(c1nnc(C(C)C)s1)C2,23.85
20,Cc1cc(NC(=O)C(C)N2CCCN(c3nccs3)CC2)on1 (stereo not drawn),10.96
21,CN1CCCCC1c1ncc2c(n1)CCN(Cc1ccccc1Cl)C2 (stereo not drawn),87.15
22,CCn1ncc2c1CN(C(=O)Cc1cccs1)CC2COC.O=C(O)C(F)(F)F (stereo not drawn),1.467

row,SMILES,Percent Effect [%]
1,Cc1oncc1C(=O)N1CCc2ncnc(-c3cnn(C)c3)c2CC1.O=C(O)C(F)(F)F,-24.59
2,COCCN1CCC2(CCCN(c3ncccn3)C2)C1.O=C(O)C(F)(F)F (stereo not drawn),-80.98
3,Fc1ccccc1CN(CCCn1ccnc1)CC1CCOC1.O=C(O)CC(O)(CC(=O)O)C(=O)O (stereo not drawn),-23.62
4,Cc1ccc(C)c(NC(=O)C(C)N2CCCN(c3nccs3)CC2)c1 (stereo not drawn),26
5,CN(C)C(=O)N1C[C@@H]2CC[C@H](C1)N(Cc1nnc(C3CC3)o1)C2,104.3
6,COc1ccc(CNC(=O)N2CCN(CC(O)C3CC3)CC2)cc1.Cl (stereo not drawn),14.41
7,CSc1[nH]nc(NC(=O)c2cccs2)c1C#N,104.2
8,Cc1ncsc1C(=O)NCc1ccnc(OCC(F)(F)F)c1,-36.25
9,CN1CCOCC2(CCCN(C(=O)c3cnccn3)C2)C1.O=C(O)C(F)(F)F (stereo not drawn),-11.83
10,CS(=O)(=O)NC[C@H]1OC[C@@H]2CCN(CCc3ccccc3)C[C@@H]21.O=C(O)C(F)(F)F,-13.26
11,O=C(O)C(F)(F)F.O=C1N(Cc2cccnc2)CCC12CCCN(c1ncc(F)cn1)C2 (stereo not drawn),4.445
12,CCN1CCOCC12CCN(C(=O)C1CCCC1)CC2.O=C(O)C(F)(F)F,-1.07
13,Cc1ccc(-c2ccc(C3CNCCO3)nc2)cc1.Cl (stereo not drawn),-12.85
14,CCC(C)Oc1ccc(CNCCNC(C)=O)cc1Cl (stereo not drawn),-0.254
15,COc1cccc(CNCc2ccc(F)cc2Cl)c1O,10.28
16,Cc1cccc(CN2CCC3(CCN(c4ncccn4)CC3)C2=O)c1.O=C(O)C(F)(F)F,21.29
17,CC(C)(O)CN1CC(C)(C)CN(C(=O)CCc2ccccc2)CC1=O,52.03
18,CN1CCN(C(=O)c2ccc3c(c2)nc(N2CCOCC2)n3C)CC1=O,2.08
19,O=C1c2cnc(N3CCC(O)CC3)nc2CN1Cc1cccc(F)c1,-32.08
20,COCC1CN(S(=O)(=O)N(C)C)Cc2ncn(CC3CC3)c21.O=C(O)C(F)(F)F (stereo not drawn),-32.61
21,Cc1ccccc1OCC1CCCN(c2cc(N)nc(N)n2)C1 (stereo not drawn),94.51
22,CCOC(=O)CNC(=O)c1cccnc1Oc1ccc(Cl)cc1,-21.74

row,SMILES,Percent Effect [%]
1,CN(C)C(=O)N1C[C@@H]2CC[C@H](C1)N(S(=O)(=O)c1cccnc1)C2,-21.11
2,OC(CN1CCN(CC2CCCCC2)CC1)c1ccccc1 (stereo not drawn),50.33
3,CCOCC1c2c(ncn2C)CCN1C(=O)c1cnc(C)cn1.O=C(O)C(F)(F)F (stereo not drawn),18.53
4,CC(C)NC(=O)[C@H]1C[C@H]2OCC[C@H]2N(Cc2ccc3ccccc3n2)C1.O=C(O)C(F)(F)F.O=C(O)C(F)(F)F,-9.211
5,COCCNC(=O)Cn1c(-c2ccc(F)cc2)nc(C)c(CCO)c1=O,29.85
6,Cc1nc2ccccc2nc1CN(C)CC1CCCN1c1cccnn1 (stereo not drawn),18.99
7,CC[C@H]1CN2CC[C@H]1C[C@@H]2CNC(=O)Nc1ccc(Br)cc1,4.849
8,CN(CCc1ccccn1)Cc1nccn1Cc1ccccc1,101.1
9,CCNC(=O)c1ccnc(N2CCCC(COc3ccccc3C)C2)c1 (stereo not drawn),-1.28
10,Cc1cccc(CN2C[C@@H]3COC[C@]3(CNC(=O)c3ccccc3)C2)n1.O=C(O)C(F)(F)F.O=C(O)C(F)(F)F,-15.75
11,CCCc1nc(N2CCCC(CCOC)C2)c2cnn(C)c2n1 (stereo not drawn),-22.83
12,COCCC(=O)N1CCC(c2cc(O)n(C)n2)C1 (stereo not drawn),9.695
13,Cc1cc(CN2C[C@H]3CC[C@@H]2CN(C2Cc4ccccc4C2)C3)on1,16.59
14,COc1ccc(CN2C[C@H]3C[C@H](CN(C)C)O[C@H]3C2)cc1.O=C(O)C(F)(F)F.O=C(O)C(F)(F)F,-20.17
15,Cc1ccc(CN2CCC[C@@H]3CN(C(=O)c4ccco4)C[C@@H]32)s1.O=C(O)C(F)(F)F,-26.86
16,CCSCCNc1cc(C)nc2c(C)c(C)nn12,105.5
17,CC(C)c1nc(C2CCCN2CCc2ccccn2)no1 (stereo not drawn),-39.31
18,O=C(C1=CCCC1)N1C[C@@H]2COC[C@]2(COc2cccnc2)C1,1.513
19,Cn1cc(N2CCC3(CCCN(Cc4ccc(F)cc4)C3)C2=O)cn1.O=C(O)C(F)(F)F (stereo not drawn),-14.44
20,Br.O=C(CN(C1=NCCCCC1)c1ccc(Cl)cc1)c1ccccc1,102
21,CN(CCCOc1ccccc1)Cc1nccn1C,-13.65
22,Cc1cc(C)nc(N2CC=C[C@@H]2C(=O)NCc2ccc3c(c2)OCO3)n1.Cl,15.24

row,SMILES,Percent Effect [%]
1,Cc1nc(C2(O)CCCNCC2)sc1CCOc1ccccc1F.Cl (stereo not drawn),-4.166
2,COC1CN(C(=O)OCC(C)C)CCC(=O)N(C)c2ccccc21 (stereo not drawn),53.04
3,CCn1cncc1CN(Cc1ccc(OC)cc1OC)CC1CCCO1.O=C(O)CC(O)(CC(=O)O)C(=O)O (stereo not drawn),-14.56
4,Cc1nc(Nc2ncc(C)s2)cc(C2CCCN2)n1.Cl (stereo not drawn),6.055
5,CN(Cc1ccncc1)C1COC2(CCN(Cc3cccs3)CC2)C1.O=C(O)C(F)(F)F.O=C(O)C(F)(F)F.O=C(O)C(F)(F)F (stereo not drawn),10.37
6,Cc1ccc(N2CCO[C@H]3CN(Cc4ccc(F)cc4)C[C@H]32)nn1.O=C(O)C(F)(F)F.O=C(O)C(F)(F)F,-13.42
7,COC1CN(C(=O)CC(C)(C)C)CCC(=O)N(C)c2ccccc21 (stereo not drawn),48.93
8,COCC(=O)N1C[C@@H](OCc2ccncc2)[C@@H]2OCCC[C@@H]21.O=C(O)C(F)(F)F,-15.14
9,CCCNC(=O)NC(=O)CNC(C)(C)c1ccc2c(c1)OCO2,-10.73
10,COCCO[C@H]1CCN(Cc2cccnc2)[C@H]1Cc1cccnc1.O=C(O)C(F)(F)F.O=C(O)C(F)(F)F.O=C(O)C(F)(F)F,-30.96
11,Cc1ccc(CNC2CCc3[nH]c(=O)ccc3C2)cc1C.O=C(O)C(F)(F)F (stereo not drawn),-33.52
12,O=c1[nH]c(-c2ccccn2)nc2c1CCN(S(=O)(=O)N1CCCC1)C2,87.3
13,CC(C)Cc1cc(NC(=O)c2ccccc2)n(C)n1,19.61
14,Clc1ccccc1CCN1CCN(c2ccc3nncn3n2)CC1,33.42
15,O=C(O)C(F)(F)F.O=C(O)C(F)(F)F.O=C1CO[C@@H]2CN(CC3CCOCC3)C[C@H]2N1Cc1ccncc1,-5.107
16,COCC1c2c(cnn2C)CCN1Cc1ccc(C)cc1.O=C(O)C(F)(F)F.O=C(O)C(F)(F)F (stereo not drawn),-35.12
17,CN1CCOCC12CCN(C(=O)C1CCC1)CC2.O=C(O)C(F)(F)F,6.181
18,Cc1cccc(CN(Cc2ccccn2)Cc2ncc(C(C)(C)C)o2)c1,77.52
19,CCOc1ccc(C(=O)CC(SC2CCCCC2)C(=O)O)cc1 (stereo not drawn),28.66
20,COCc1ncn2c1CN(C(=O)c1cccc3cccnc13)CC2.O=C(O)C(F)(F)F,-14.48
21,O=C(Nc1cccc(F)c1)C1CCCN1c1nccs1 (stereo not drawn),8.306
22,COCCn1ccnc1C1CCCN(C(=O)CSCC2CC2)C1 (stereo not drawn),75.33
